From PubChem BioAssay (EPA / NIEHS)
Inconclusive results are not listed. Active and inactive are the calls of the source. Rule for the calls: active = hit-call score of the fitted dose curve at least 0.9, where 1 is the maximum; inconclusive = response in the unintended direction; inactive = score below 0.9.

Assay: Tanguay_ZF_120hpf_SNOU_legacy: (Legacy) Oregon State University Tanguay Lab 120 Hour Post-fertilization zebrafish Assay for Snout Malformation (AID 2283637)
How it was run: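 Tropical 5D wild-type zebrafish embryos, dechorionated with pronase at 4 hpf, were exposed singly from 6 hpf to 120 hpf statically at 28C in 0.64% DMSO. Snout malformation was scored present/absent by brightfield microscopy, fitted against DMSO.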

Structure (SMILES) | outcome | AC50
Cc1ccccc1[N+](=O)[O-] | inactive | –
Cc1cc2c3c(c1)C(c1ccccc1)=N[C@@H](NC(=O)c1ccncc1)C(=O)N3CC2 | inactive | –
CCOP(=S)(OCC)SCSC(C)(C)C | inactive | –
Cc1ccccc1O | inactive | –
CCSC(=O)N(CC)C1CCCCC1 | inactive | –
CC1=C2C[C@H]3[C@@H](CC=C4C[C@@H](O)CC[C@@]43C)[C@@H]2CC[C@]12O[C@@H]1C[C@H](C)CN[C@H]1[C@H]2C | – | 21 µM (active)
CCCN(CCC)N=O | inactive | –
CCC(=O)O[C@H]1CC[C@H]2[C@@H]3CCC4=CC(=O)CC[C@]4(C)[C@H]3CC[C@]12C | inactive | –
O=C(O)C(F)(F)C(F)(F)C(F)(F)C(F)(F)C(F)(F)F | inactive | –
CCNc1nc(NC(C)C)nc(SC)n1 | inactive | –
Cc1ccccc1CO[C@@H]1C[C@@]2(C(C)C)CC[C@]1(C)O2 | inactive | –
CCC(C)(CC)c1cc(NC(=O)c2c(OC)cccc2OC)on1 | inactive | –
Oc1ccc(Cl)cc1Cl | inactive | –
O=S(=O)(O)C(F)(F)C(F)(F)C(F)(F)C(F)(F)F | inactive | –
COc1ccc(O)c(C(C)(C)C)c1 | inactive | –
CN(C)c1nc(=O)n(C2CCCCC2)c(=O)n1C | inactive | –
Cc1cc(O)ccc1Cl | inactive | –
C1CC2OC2CC1C1CO1 (configuration not stated) | inactive | –
O=C(NC(=O)c1cc(F)c(F)cc1Cl)Nc1cc(F)ccc1N1CCC(C(=O)O)CC1 | inactive | –
Nn1cnnc1 | inactive | –
O=C(O)C(F)(F)C(F)(F)C(F)(F)C(F)(F)C(F)(F)C(F)(F)C(F)(F)C(F)(F)C(F)(F)F | inactive | –
CCCCCCCCOC(=O)c1ccccc1C(=O)OCCCCCCCC | inactive | –
